# In the library only some 1.5% were active in any assay of this set; here they are far more common.
# Tb PGK inh – T. brucei PGK inhibition; Potency, µM (titrated, usually from 57.5 µM), inactives show at the highest dose activity change, negative = inhibition, actives largely listed as inhibitors; 0.043% of 380,000 active; PGK/GAPDH coupled, Kinase-Glo luminescence, 60 min; P07378; note: potency is the fitted concentration of half-maximal effect; nearly all actives have a fitted effect of over 60% in size
#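 Luminescent ATP detection (Kinase-Glo Plus) follows a 60-minute room-temperature incubation, with wells lacking PGK as controls. Buffer: 100 mM TEA (pH 7.6), 5 mM MgCl2, 0.01% Tween-20. Coupling enzyme GAPDH (100 nM final) supplies unstable 1,3-BPG in-well.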
# FEN1 inh – blocks human flap endonuclease 1; P39748; Recombinant FEN1 flap cleavage, fluorescence, 15 min; Potency, µM (series often up to 114 µM), for inactives: at the highest dose activity change, negative = inhibition, most hits filed as inhibitors; 0.35% of 390,000 active; note: potency is the fitted concentration of half-maximal effect; nearly all actives have a fitted effect of over 65% in size
#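 Quantitative HTS format: each compound was titrated, incubated with 10 nM nuclease for 15 min at room temperature, then challenged with flap substrate at 50 nM final. Signal change over 15 min gave concentration–effect curves.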
# PI5P4K alpha inh – PI5P4K alpha (human) kinase inhibition; P48426; PI5P4Kalpha enzyme, ADP-Glo luminescence, 60 min; hits give low values; max response, %; 1.2% of 330,000 active; active = max response of -50% or lower; inconclusive = between -30% and -50%; inactive = -30% or higher; note: value at the top dose of about 77 µM
# Target sequence (P48426 whole entry, looked up): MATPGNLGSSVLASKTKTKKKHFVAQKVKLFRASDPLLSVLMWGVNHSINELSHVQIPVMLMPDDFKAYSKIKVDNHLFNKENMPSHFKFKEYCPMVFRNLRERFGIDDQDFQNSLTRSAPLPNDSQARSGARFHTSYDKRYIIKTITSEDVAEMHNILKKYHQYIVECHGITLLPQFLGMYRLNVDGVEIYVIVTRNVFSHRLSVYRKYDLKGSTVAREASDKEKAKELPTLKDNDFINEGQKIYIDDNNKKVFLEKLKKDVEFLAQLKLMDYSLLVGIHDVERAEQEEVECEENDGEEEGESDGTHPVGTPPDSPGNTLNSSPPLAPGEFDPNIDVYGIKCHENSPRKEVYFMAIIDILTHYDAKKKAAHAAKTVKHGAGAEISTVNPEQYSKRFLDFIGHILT
#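 ADP-Glo luminescence end-point after a 60 min room-temperature kinase reaction. PI5P4Kalpha and substrate in HEPES pH 7.4 buffer with EGTA, 0.1% CHAPS and 5% DMSO; ATP at 5 microM final.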
# WRN inhibitor – blocks human WRN helicase; WRN helicase unwinding, fluorescent forked duplex, kinetic; Potency, µM (doses to about 114 µM), inactives show top-dose activity change, negative = inhibition, usual class: inhibitors; 0.46% of 360,000 active; Q14191; AID 651768; note: potency is the fitted concentration of half-maximal effect; nearly all actives have a fitted effect of over 55% in size
#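 Screening of the MLSMR collection measured strand separation of a quenched forked DNA duplex (100 nM) by 20 nM WRN with 2 mM ATP, all final. Compounds were preincubated with enzyme 15 min at room temperature.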
# Tb PFK inh – inhibitors of T. brucei phosphofructokinase; O15648; T. brucei PFK, ADP-Glo luminescence; Potency, µM (top dose mostly 57.5 µM), without a hit: at the highest dose activity, negative = inhibition, usual class: inhibitors; 0.17% of 330,000 active;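 note: potency is the fitted concentration of half-maximal effect; 0% = uninhibited 1x PFK enzyme wells and -100% = no-enzyme wells; nearly all actives have a fitted effect of over 60% in size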
#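 In TEA buffer at pH 8.0 with 5 mM MgCl2, enzyme (1.25 nM) converted F6P (0.5 mM) and ATP (0.1 mM) for 45 min at room temperature. ADP product was read by luciferase luminescence.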
# TDP1 inh – TDP1 (human) enzyme inhibition | Q9NUW8 | Potency, µM (doses to about 130 µM), for the others: at the highest dose activity change, negative = inhibition, usual class: inhibitors | AID 485290 | 0.28% of 350,000 active | recombinant TDP1, AlphaScreen DNA substrate cleavage; note: potency is the fitted concentration of half-maximal effect; nearly all actives have a fitted effect of over 40% in size
#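 Steps: enzyme plus compound, 15 min RT; add biotin/phosphotyrosine-FITC oligonucleotide (15 nM final), react 5 min; add donor/acceptor beads (10 ug/ml final), 10 min; read AlphaScreen. Tdp1 at 1 nM final.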
# * hit, by the source's call; i = inactive; ? = inconclusive; · = no result shown; [ ] = dose if it differs, or a comment. Unless noted, calls come from the whole dose curve; as a rule, active = well fitted curve in the direction sought with a large enough effect; inconclusive = small, poorly fitted or top-dose-only effect, or another doubt; inactive = no such curve, though single readings can be large; an effect the other way counts as inactive or inconclusive. Unless noted, % is set by controls: 0 for no effect and ±100 for the full control effect.
SMILES,Tb PGK inh,FEN1 inh,PI5P4K alpha inh,WRN inhibitor,Tb PFK inh,TDP1 inh
COc1ccc(NC(=O)/C(Cl)=C(/Cl)S(=O)(=O)Cc2ccc(C)cc2)cn1,1%,-20%,-7,50µM*,0%,8%
c1ccc(-c2nnsc2-c2ccccc2)cc1,4%,13%,-60*,-6%,2%,·
COc1ccc(C2=CC3=C(Br)C(=O)C(C)(OC(=O)c4cnc5ccccc5n4)C(=O)C3=CO2)cc1 (centres undefined),·,·,·,·,·,6%
CCc1cccc2c(C(=O)COC(=O)c3cccc(S(=O)(=O)N(C)C4CCCCC4)c3)c[nH]c12,-9%,-5%,-68*,-7%,0%,0%
Cn1c(=O)n2n(c1=O)[C@H]1[C@H](O)[C@H]3O[C@@H]3/C(=N/OC[C@@H](O)COCc3ccco3)[C@@H]1CC2,·,·,·,·,·,-2%[21 µM]
CCCn1c(=S)[nH]c2sc3c(c2c1=O)CCCC3,8%,-11%,-13,-26%,2%,·
CCOc1ccc(C(NC(C)=O)c2cc(Cl)c3cccnc3c2O)cc1 (centres undefined),·,-12%,·,·,·,·
C#CCOCCOCCOCCNc1nc(N2CCN(C(=O)CCCCCCCCCCNC(=O)[C@H](CCCCN)n3cc(C[C@@H](C)CC)nn3)CC2)nc(N2CCN(C(=O)CCCCCCCCCCNC(=O)[C@H](CCCCN)n3cc(C[C@@H](C)CC)nn3)CC2)n1,-1%,22µM*,-52*,50µM*,·,·
O=C1c2ccccc2C(=O)N1c1cccc2ncccc12,·,·,·,·,·,2%
COc1ccc(CCNC(=O)CCCn2nc(C)c3sc4ccccc4c3c2=O)cc1OC,i,45µM*,·,·,·,6%
COc1ccc(CCn2c3c(c(=O)[nH]c2=S)CN(c2ccccc2)CN3)cc1OC,·,-19%,·,·,·,2%
Cc1ccc(/C=C(\C#N)C(=O)Nc2cccc(Br)c2)o1,·,-51%,·,·,·,4%[2.28 µM]
CCOC(=O)CSC1=C(C#N)C(=O)NC(c2ccc(OC)cc2)S1 (centres undefined),4%,1%,-63*,-2%,?,9%
CC(C)(C)OC(=O)Cc1nnc(CNC(=O)c2ccccc2)s1,·,·,·,·,·,0%
CC(C)(C)c1ccccc1Nc1nc(C#N)nc(NC2CCCC2)n1,·,·,·,·,·,-6%
Cc1c(Cl)cccc1NS(=O)(=O)c1cc2c(cc1F)NC(=O)CC2,·,·,·,·,·,0%
CCOC(=O)C1CCN(c2nc3ccccc3nc2C(C#N)C(=O)NCCc2ccccc2)CC1 (centres undefined),·,·,·,·,9.5µM*,6%
O=C(COc1ccc(Br)cc1)N/N=C1/SCC(=O)N1Cc1ccco1,13%,-1%,-67*,?,4%,-8%
COc1cc(NC(=S)NCCC(c2ccccc2)c2ccccc2)cc(OC)c1,4%,79µM*,12,40µM*,1%,0%
CC(=O)NC1C(O)O[C@H](C(=O)O)[C@@H](O)[C@@H]1O (some centres undefined),·,·,·,·,·,11%
CC(OC(=O)C1=Cc2ccccc2OC1)C(=O)NCC1CCCO1 (centres undefined),3%,-6%,-63*,-33%,·,·
Cc1ccc2c(c1)CCCN2C(=O)c1cnn2c1NC(=C1CC1)C=C2C(F)F,·,-15%,·,·,·,·
Cc1c(P(=S)(c2ccccc2)c2ccccc2)[n+]2ccccc2n1Cc1ccccc1,·,·,·,·,·,1%
O=C(O)c1cc(O)c2c(c1)[C@@H]([C@H]1c3cc(C(=O)O)cc(O)c3C(=O)c3c(O[C@@H]4O[C@H](CO)[C@@H](O)[C@H](O)[C@H]4O)cccc31)c1cccc(O[C@@H]3O[C@H](CO)[C@@H](O)[C@H](O)[C@H]3O)c1C2=O,3.2µM*,3.2µM*,-111*,3.2µM*,?,·
COc1cccc(CN(C)Cc2cc(=O)oc3cc(O)c(Cl)cc23)c1,·,-4%,-78*,-1%,3%,·
CCOc1cc(/C=N/Nc2ccc(S(=O)(=O)Nc3ccccc3C(=O)O)cc2[N+](=O)[O-])cc(Cl)c1O,-21%,·,-69*,?,·,·
N#Cc1c(-c2ccccc2)nc(SCC(=O)Nc2ccccc2)[nH]c1=O,17%,8%,?,-15%,0%,2%
